Test results: PubChem BioAssay (NCATS)
Results filed as inconclusive are left out. Entries that show only a call come without a potency. Calls of active or inactive are those of the source. Calls come from the whole dose curve; as a rule, active = well fitted inhibition curve with a large enough effect; inconclusive = small, poorly fitted or top-dose-only effect; inactive = flat fitted curve, though single readings scatter.

test: High Content Imaging Cell-Based qHTS for Inhibitors of the mTORC1 Signaling Pathway in MEF (Tsc2-/-, p53-/-) Cells (AID 2666); conditions: series mostly up to 38.3 µM;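 note: percent of cells scored positive for phospho-rpS6 Ser235/236 immunostaining by imaging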
From the text: NIH Molecular Libraries Probe Production Centers Network [MLPCN]
NIH Chemical Genomics Center [NCGC]
Assay Submitter (PI): Blenis, John; Hoffman, Greg; Harvard University
NCGC Assay Overview: Thee mammalian target of rapamycin (mTOR) is an intracellular serine/threonine kinase Aberrant regulation of mTOR signaling plays a causative role in a number of human diseases, including cancer, benign tumors such as lymphangioleiomyomatosis (LAM) and Tuberous Sclerosis Complex (TSC), and metabolic diseases such as diabetes and obesity. This project aims to identify inhibitors of ribosomal protein S6 (rpS6) phosphorylation. The phosphorylation of rpS6 is a key event downstream of mTOR activation. The assay uses a phospho-specific antibody of phospho-rpS6 to detect inhibitors of mTOR activation. Mutations in the Tsc1 and Tsc2 genes are the underlying genetic lesions responsible for TSC, causing constitutive activation of the mTORC1 pathway and leading to profound effects on cell metabolism. Aberrant metabolism in cancer has recently received significant attention as a target to develop therapeutic agents in the treatment of cancer1. As Tsc2-/- cells have lost the ability to respond to energy and growth factor deprivation, these cells are unable to properly down regulate cellular biosynthetic processes in response to metabolic stress, and are thus extremely sensitive to glucose deprivation-induced death.2 A central goal of this project is to explore the unique cell survival and metabolic properties of cells with Tsc1 or Tsc2 by screening for compounds that selectively target the Tsc2-/- MEFs by screening both Tsc2-/- and WT MEF cell lines. We hope to better understand these aspects of TSC physiology in order to exploit them for therapeutic benefit.
NCGC IN Cell Assay Protocol:
For quantitative high throughput analysis of mTORC1 signaling, we developed a cell-based assay for immuno-fluorescence based detection of rpS6 phosphorylation on the Acumen Explorer that will be used a platform for the primary small molecule screen. Mouse embryonic fibroblasts (MEFs) are cultured in 1536-well plates using DMEM + 10% FBS. Twenty-four hrs after plating, test compounds (solubilized in DMSO) are delivered and incubated with the cells for 24 hrs at 37 degree Celsius. Following the incubation, media with compound is aspirated and the cells are fixed in 4% paraformaldehyde (PFA) containing PBS + 0.2% TX-100. Next, PFA is aspirated, cells are washed two times with PBS plus 0.2% TX-100 and the cells are blocked for 1 hr at room temperature (blocking buffer: LiCOR Blocking Buffer plus 0.2% TX-100). This is followed by aspiration and staining with Alexa-488 conjugated-phospho-rpS6 Ser235/236 antibody for 2 hours at room temperature (Cell Signaling Technology # 4803, 1:50 dilution in blocking buffer). Cells are washed two times with PBS plus 0.2% TX-100, and stained with 10 uM propidium iodide (PI) for 20-25 minutes for cell number measurement (1:500 dilution of Hoescht staining is also added for IN Cell imaging). Active wells which are selected (based on Acumen results) are imaged on the IN Cell 1000 (GE Healthcare) using the D360/40X and HQ480/40X excitation filters for the Hoechst and Alexa-488 cytoplasmic stains, respectively. The fluorescence emission filters used were HQ460/40M and HQ535/50M for the Hoechst and Alexa-488 cytoplasmic stains, respectively. The normalized phospho-S6 staining is calculated as the ratio of […] for the single concentration rapamycin control ([…] nM) and DMSO columns. […] Inhibition of the pathway is defined based on the normalized phospho-S6 intensity in rapamycin treated cells. Each treatment is reported as the % positive cells in the well, where thresholds are defined by selecting wells with the highest and lowest signal and differentiating between the % non-active and % active populations. […]
Potency is the fitted concentration of half-maximal effect.

Row | SMILES | Potency
1 | Cc1cc(N)c2ccccc2[n+]1CCCCCCCCCC[n+]1c(C)cc(N)c2ccccc21 | inactive
2 | Nc1cc(=O)[nH]c(N)n1 | inactive
3 | CC1=C(CC(=O)O)c2cc(F)ccc2/C1=C\c1ccc(S(C)=O)cc1 (stereo not given) | inactive
4 | CC(C(O)c1ccc(O)cc1)N1CCC(Cc2ccccc2)CC1 (stereo not given) | inactive
5 | CCN(CC)CCOC(=O)C1(C2CCCCC2)CCCCC1 | inactive
6 | CN(C)CCOC(C)(c1ccccc1)c1ccccn1 (stereo not given) | inactive
7 | CC(C)NC[C@H](O)c1ccc(O)c(O)c1 | inactive
8 | CC(=O)OCC(=O)[C@@]1(O)CC[C@H]2[C@@H]3CCC4=CC(=O)CC[C@]4(C)[C@H]3C(=O)C[C@@]21C | inactive
9 | CC(CN(C)C)CN1c2ccccc2CCc2ccccc21 (stereo not given) | inactive
10 | CC(CN1c2ccccc2Sc2ccccc21)N(C)C (stereo not given) | inactive
11 | COCCOC(=O)C1=C(C)NC(C)=C(C(=O)OC/C=C/c2ccccc2)C1c1cccc([N+](=O)[O-])c1 (stereo not given) | inactive
12 | COc1ccc(Cl)cc1C(=O)NCCc1ccc(S(=O)(=O)NC(=O)NC2CCCCC2)cc1 | inactive
13 | C[C@](N)(Cc1ccc(O)cc1)C(=O)O | inactive
14 | CC(C)(C(=O)O)c1ccc(C(O)CCCN2CCC(C(O)(c3ccccc3)c3ccccc3)CC2)cc1 (stereo not given) | inactive
15 | CCCn1cnc2c1c(=O)n(CCCCC(C)=O)c(=O)n2C | inactive
16 | NC1CCN(c2cccc(Cl)n2)CC1 | inactive
17 | CN(C)CCCN1c2ccccc2Sc2ccc(Cl)cc21 | inactive
18 | CNCC(O)c1ccc(O)c(O)c1 (stereo not given) | inactive
19 | Nc1ncnc2c1ncn2[C@@H]1O[C@H](CO)[C@@H](O)[C@H]1O | inactive
20 | CN(C)CCCN1c2ccccc2CCc2ccccc21 | inactive

Row | SMILES | Potency
21 | CCCCCCCCCCCCCCCC(=O)NCCO | inactive
22 | C[C@]12C[C@H](O)[C@H]3[C@@H](CCC4=CC(=O)CC[C@@]43C)[C@@H]1CC[C@@H]2C(=O)CO | inactive
23 | NC(N)=NCCC[C@H](N)C(=O)O | inactive
24 | CN(C)CC[C@@H](c1ccc(Cl)cc1)c1ccccn1 | inactive
25 | CC(C)C(=O)c1c(C(C)C)nn2ccccc12 | inactive
26 | CC[C@H]1CN2CCc3cc(OC)c(OC)cc3[C@@H]2C[C@@H]1C[C@H]1NCCc2cc(OC)c(OC)cc21 | inactive
27 | CC(C)(C)[C@]1(O)CCN2C[C@H]3c4ccccc4CCc4cccc(c43)[C@@H]2C1 | inactive
28 | C#CCN(C)Cc1ccccc1 | inactive
29 | CCN(CC)C(C)CN1c2ccccc2Sc2ccccc21 (stereo not given) | inactive
30 | CC(C)(C)c1onc(OCP(=O)(O)O)c1CC(N)C(=O)O (stereo not given) | inactive
31 | CCN(CC)CCCC(C)Nc1c2ccc(Cl)cc2nc2ccc(OC)cc12 (stereo not given) | 18.5 µM (active)
32 | CNCCCC1c2ccccc2C=Cc2ccccc21 | inactive
33 | NC(=O)c1ncn([C@@H]2O[C@H](CO)[C@@H](O)[C@H]2O)n1 | inactive
34 | OCc1cc(C(O)CNCCCCCCOCCCCc2ccccc2)ccc1O (stereo not given) | inactive
35 | CC1=C(/C=C/C(C)=C/C=C/C(C)=C/C(=O)O)C(C)(C)CCC1 | inactive
36 | CNC(=O)Oc1ccc2c(c1)[C@]1(C)CCN(C)[C@@H]1N2C | inactive
37 | C[C@]12CC[C@@H]3c4ccc(O)cc4CC[C@H]3[C@@H]1CCC2=O | inactive
38 | N=c1c[n+](N2CCOCC2)[n-]o1 | inactive
39 | C=Cc1c(C)c2cc3[nH]c(cc4nc(cc5nc(cc1[nH]2)C(C)=C5CCC(=O)O)C(CCC(=O)O)=C4C)c(C)c3C=C | inactive
40 | CC1=C(CC(=O)O)c2cc(F)ccc2/C1=C\c1ccc(S(C)(=O)=O)cc1 | inactive
